Screen size: about 16,000 compounds; about 5,100 (32%) were called active. About 25% were inconclusive and are not listed. This is one part of the list. Values without a mark were called inactive. Calls follow the shape of the dose curve; as a rule, active = well fitted curve in the direction sought with a large enough effect; inconclusive = small, poorly fitted or top-dose-only effect, or effect the other way; inactive = no such curve, though single readings can be large or run the other way.
molecular target: Cytochrome P450 3A4 (Homo sapiens) (UniProt P08684); assay: Cytochrome panel assay with activity outcomes; conditions: recombinant CYP, pro-luciferin dealkylation, luminescence, p450-cyp3a4; series mostly up to 57.1 µM; activity, negative = inhibition: at the top concentration
Sequence (P08684 whole entry, looked up): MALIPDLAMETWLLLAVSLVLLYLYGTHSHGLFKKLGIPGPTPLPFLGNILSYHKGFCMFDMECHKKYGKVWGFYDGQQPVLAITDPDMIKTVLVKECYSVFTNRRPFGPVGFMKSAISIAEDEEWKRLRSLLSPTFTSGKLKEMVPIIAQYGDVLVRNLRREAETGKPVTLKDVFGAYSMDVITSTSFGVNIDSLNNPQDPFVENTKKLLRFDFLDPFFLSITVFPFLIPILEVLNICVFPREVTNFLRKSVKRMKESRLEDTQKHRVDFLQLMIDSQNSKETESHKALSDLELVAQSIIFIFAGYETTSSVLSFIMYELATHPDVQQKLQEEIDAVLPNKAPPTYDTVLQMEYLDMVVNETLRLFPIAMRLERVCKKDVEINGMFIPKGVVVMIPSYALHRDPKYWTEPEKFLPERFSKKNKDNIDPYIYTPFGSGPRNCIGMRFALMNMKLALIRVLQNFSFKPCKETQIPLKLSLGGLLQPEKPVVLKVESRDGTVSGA
% is scaled to controls: 0 for no effect and ±100 for the full control effect.

Compound | AC50 | activity, negative = inhibition
Cc1cc(=O)oc(C)c1C(=O)NCc1ccccc1 |  | 0.149% [at 2.29 µM]
O=C(O)[C@H](CCc1ccccn1)c1ccccc1 |  | 0.483% [at 11.4 µM]
Nc1nc(Cl)nc2c1ncn2[C@@H]1O[C@@H](CO)[C@@H](O)[C@H]1O |  | 3.91%
CCOC(=O)COc1c(C=O)cc(Br)cc1OC |  | -7.04%
O=C(NNC(=O)c1ccccc1-n1cccc1)c1ccccc1 |  | -20.3%
CCOC(=O)c1ccc(Cl)c(NC(=O)c2ccc(-c3ccccc3)cc2)c1 |  | 6.61% [at 11.4 µM]
Cc1ccc(NC(=O)NNC(=O)C2CC(c3cccnc3)=NO2)cc1 (stereo not drawn) |  | 12.9%
Cc1nn(-c2ccccc2)c2c1C(=O)N(Cc1ccccc1)C(=O)C(C)(C)C2 |  | 1.57% [at 2.29 µM]
NS(=O)(=O)c1cccc2c1c([N+](=O)[O-])cc1nc(O)c(O)nc12 | inactive | 
O=C(O)c1cc(=O)cc(C(=O)O)[nH]1 |  | -8.24%
CN(C)c1nc(-c2cccc(NS(C)(=O)=O)c2)nc2ccccc12 | 6.31 µM (active) | 
O=[N+]([O-])c1ccc(C2=Nn3c(nnc3-c3ccc(Cl)cc3)SC2)o1 |  | -12.1% [at 11.4 µM]
CCOC(=O)CC(NC(=O)c1cccs1)c1ccc(OCC)cc1 (stereo not drawn) |  | -4.62%
O=C(c1cc(C(F)(F)F)cc(C(F)(F)F)c1)N1CCC2(CC1)CN(c1ncccn1)C2 |  | -23.6%
CS(=O)(=O)N1CCC2(CCCN(c3ncccn3)C2)CC1 |  | -23.3%
Cc1cc(NC(=O)CCCC(=O)OCC(F)(F)C(F)F)cc(C)c1C(=O)O |  | -0.842%
COc1ccc2c(Cl)c(C(=O)NCCCn3ccnc3)sc2c1Cl | 0.501 µM (active) | 
CCOc1ccc(-c2cc(CCCC(=O)NCCc3ccc(OC)c(OC)c3OC)no2)cc1 | 7.08 µM (active) | 
S=c1[nH]nc(CSCc2ccccc2Cl)n1-c1ccccc1 | 7.94 µM (active) | 
COc1ccc(-c2nc3cnc(N4CCOCC4)nc3n(Cc3cccs3)c2=O)cc1 |  | 9.4%
CC[C@@H](C)[C@H]1O[C@]2(CC[C@@H]1C)C[C@@H]1C[C@H](C/C=C(/C)[C@H](O[C@@H]3C[C@H](OC)[C@H](O[C@@H]4C[C@H](OC)[C@@H](O)[C@H](C)O4)[C@H](C)O3)[C@@H](C)/C=C\C=C3CO[C@@H]4[C@H](O)C(C)=C[C@@H](C(=O)O1)[C@]34O)O2 (tested in a mixture with another compound) |  | -40.2%
CC1CCN(C(=O)Nc2ccc3nsnc3c2)CC1 |  | -28.8%
Cc1ccc(C(=O)NC2CCCCC2)cc1 |  | -27.2%
COc1ccc(-n2nc(C(=O)NCC(=O)Nc3ccccn3)c3ccccc3c2=O)cc1 | 3.55 µM (active) | 

Compound | AC50 | activity, negative = inhibition
Nc1ccccc1Oc1ncc(C(F)(F)F)cc1Cl | 14.1 µM (active) | 
CN1C(=O)/C(=N\OC(=O)c2cccc3ccccc23)c2ccccc21 | 28.2 µM (active) | 
CN(c1ccccc1)c1nc(-n2ccnc2)nc(-n2ccnc2)n1 | 0.891 µM (active) | 
CCOC(=O)C1=C2SCC(=O)N2C(N)=C(C#N)C1 |  | -0.332%
CC(=O)OC[C@@H]1O[C@@H](O/N=C2/C[C@@H](O)[C@@H](O)[C@@H]3[C@@H]4C(=O)N(C5CCCCC5)C(=O)[C@H]4CC[C@@H]23)[C@H](OC(C)=O)[C@H](OC(C)=O)[C@@H]1OC(C)=O |  | -21.5% [at 11.4 µM]
CCSc1nnc(NC(=O)CSc2nc3c(cc2C#N)CCCC3)s1 | 10 µM (active) | 
COc1ccc2[nH]cc(CCNc3ncncc3-c3ccccc3C)c2c1 | 0.316 µM (active) | 
COC(=O)[C@@]1(Cc2ccc(OC)cc2)[C@H]2c3cc(C(=O)N4CCCC4)n(Cc4cc(F)cc5c4OCOC5)c3C[C@H]2CN1C(=O)c1ccccc1 | 2.51 µM (active) | 
c1ccc(-n2ncc3c(NCCCN4CCOCC4)ncnc32)cc1 |  | -19.7%
O=Nc1c(O)n(Cc2ccc(Cl)cc2)c2ccccc12 | 17.8 µM (active) | 
CCCC[C@H]1C[C@@H]1[C@@H]1N(P(=O)(c2ccccc2)c2ccccc2)[C@](CO)(c2ccccc2)CC12CC2 | 2 µM (active) | 
COCC(C)NCc1cccc([N+](=O)[O-])c1 (stereo not drawn) |  | -12%
COc1ccc(-n2c(=O)c(-c3ccc(Cl)cc3)nc3cnc(N4CCNCC4)nc32)cc1 |  | -1.14%
CCC(=O)O[C@H](CC(=O)O)C[N+](C)(C)C |  | -19.2%
COCCCNC(=O)c1c(NC(=O)c2cccs2)sc2c1CCCC2 | 15.8 µM (active) | 
COCCn1c(=O)c(-c2ccc(Cl)cc2)nc2cnc(N(C)C)nc21 |  | 1.83%
COc1ccc(CC(=O)Nc2cccc(/C(C)=N/NC(=O)c3cccc([N+](=O)[O-])c3)c2)cc1 | 2 µM (active) | 
COc1ccc(N2CCN(C(CNC(=O)C3CCCCC3)c3cccnc3)CC2)cc1 (stereo not drawn) | 4.47 µM (active) | 
CN(C)c1ccc(-c2ccc3ncnc(N4CCNCC4)c3c2)cc1 | 20 µM (active) | 
c1ccc(-n2cnc3cc(NCc4cccs4)ccc32)cc1 | 7.08 µM (active) | 
CCn1c(SCC(=O)Nc2nc3ccc(C)cc3s2)nc2c(c1=O)SC(C)C2 (stereo not drawn) | 5.01 µM (active) | 
O=C(Cn1cnc2ccccc2c1=O)Nc1nnc(SCc2ccccc2)s1 |  | -5.34%
CCCCc1ccc2nc(NC(=O)OC)[nH]c2c1 |  | 7.68% [at 25.6 µM]
COc1cccc(-c2nc(NCc3cccs3)c3ccccc3n2)c1 | 3.16 µM (active) | 

Compound | AC50 | activity, negative = inhibition
O=C(Nc1cccc(C(F)(F)F)c1)C1CCCN1S(=O)(=O)c1cccc2cccnc12 (stereo not drawn) | 11.2 µM (active) | 
CC(C)c1ccc(NC(=O)N(CCc2nc3ccccc3[nH]2)C2CCCC2)cc1 |  | -18.7% [at 2.29 µM]
COC(=O)CCSc1cc([N+](=O)[O-])cc2c1c(C1OCCS1)nn2-c1ccccc1 (stereo not drawn) | 14.1 µM (active) | 
COc1ccccc1CNc1ncncc1-c1ccccc1C(F)(F)F | 0.0794 µM (active) | 
O=C(CSc1nc2ccccc2o1)N1c2ccccc2Sc2ccc(Cl)cc21 | 8.91 µM (active) | 
Cc1ccc2[nH]c3c(N4CCc5ccccc5C4)ncnc3c2c1 |  | -19.7% [at 2.29 µM]
O=C(c1cc(C(F)(F)F)cc(C(F)(F)F)c1)N1CCC2(CC1)CCN(c1ccccn1)CC2 |  | 4.89%
Cc1[nH]nc(-c2ccc(O)cc2O)c1-c1ccc(Cl)cc1 | 3.55 µM (active) | 
COc1ccccc1-c1nnc(NC(C)=O)s1 |  | -18.1%
COc1ccc(C(=O)N/N=C(\C)Cn2nc([N+](=O)[O-])cc2C)cc1 |  | -3.05% [at 2.29 µM]
CC(C)N1CCN(c2ccc(OC[C@@H]3CO[C@@](Cn4cncn4)(c4ccc(Cl)cc4Cl)O3)cc2)CC1 | 1.58 µM (active) | 
O=C(O)/C(=C/c1c(C(=O)O)[nH]c2cc(Cl)cc(Cl)c12)c1ccccc1 |  | -1.29%
CC(=O)N1CCN(C)CC1 |  | -10.7%
CN1CCCC2(CCN(S(=O)(=O)c3ccccc3)CC2)C1 |  | -18%
CCn1c2ccccc2c2cc(/C=N/n3cn[nH]c3=S)ccc21 | 7.08 µM (active) | 
O=S1(=O)[C@H]([C@H]2CC3c4ccccc4C2c2ccccc23)[C@@H](N2CCCCC2)[C@@H]1c1ccccc1 | 1 µM (active) | 
C[N+](C)(C)CCCCCCCCCC[N+](C)(C)C |  | 11.2% [at 25.6 µM]
CCC/C=C(\CCC)C(NC(=O)OCC(C)C)c1ccc(C(=O)OC)cc1 (stereo not drawn) | 12.6 µM (active) | 
C/C(=N\NC(=O)CC1N=C(Cc2ccccc2)NNC1=O)c1ccc(Cl)cc1Cl (stereo not drawn) | 1.26 µM (active) | 
Cc1c(C)c(C)c(CC2(C)CSC2)c(CC2(C)CSC2)c1C |  | -14.4% [at 11.4 µM]
C=CCSc1nnc(NC(=O)COc2ccc3ccccc3c2)s1 |  | -10.4%
O=S(=O)(c1ccccc1)N1CCC2(CCN(Cc3ccccc3)CC2)CC1 |  | -5.59%
Cc1cc(-c2c(C)[nH]n(-c3ccccc3)c2=O)n(-c2ccccc2)n1 |  | -9.49% [at 11.4 µM]
NC[C@H](O)C1CCCCCCC1 |  | -5.4%

Compound | AC50 | activity, negative = inhibition
Cc1cc(C)n(-c2nc3ccccc3c(=O)n2OCc2ccc(Cl)cc2)n1 | 14.1 µM (active) | 
Cc1ccc2nc(-c3ccc(NC(=O)Cc4cccs4)cc3)[nH]c2c1 |  | -7.46% [at 2.29 µM]
O=C(c1ccco1)N1CCC2(CC1)CN(Cc1cc(C(F)(F)F)cc(C(F)(F)F)c1)C2 |  | -18.1%
CC(=O)OC[C@@H]1O[C@@H](O/N=C2/C[C@@H](O)[C@@H](O)[C@@H]3[C@@H]4C(=O)N(Cc5ccccc5)C(=O)[C@H]4CC[C@H]23)[C@H](OC(C)=O)[C@H](OC(C)=O)[C@@H]1OC(C)=O |  | -25% [at 11.4 µM]
CCc1c(C)c2c(C)[nH]nc2oc1=O |  | -8.51%
CN(C)c1ccc(-c2ccc3ncnc(-n4ccnc4)c3c2)cc1 | 1 µM (active) | 
O=C(COc1cccc2ccccc12)NNC(=O)c1cccs1 | 25.1 µM (active) | 
Cc1cc2c(cc1S(N)(=O)=O)S(=O)(=O)CCC2 |  | -0.57% [at 25.6 µM]
Cc1ccc(S(=O)(=O)Nc2ccccc2C=O)cc1 |  | -24.7% [at 11.4 µM]
COc1ccccc1-n1c(SCC(=O)Nc2ccccc2F)nc2[nH]ncc2c1=O | 14.1 µM (active) | 
CCOC(=O)COc1c(OC)cc(Cl)cc1C1Nc2ccccc2C(=O)N1c1cccc(C)c1 (stereo not drawn) | 3.98 µM (active) | 
CN(C)C(=O)c1ccc(-c2ccc3ncnc(NCc4ccccc4)c3c2)cc1 | 15.8 µM (active) | 
NC(=O)OC[C@H](O)COc1ccc(Cl)cc1 |  | -3.48% [at 25.6 µM]
O=C1C=C(NCC2CCCO2)C2(CCCCC2)O1 (stereo not drawn) |  | -10.6%
CCc1ccccc1NC(=O)CSc1nc(-c2ccccc2)nn1C(=O)c1cccc([N+](=O)[O-])c1 |  | -8.74% [at 2.29 µM]
O=C(CSCc1c(F)cccc1Cl)NCC1CCCO1 (stereo not drawn) |  | -15.8%
c1cncc(-c2nnc3n2C2(CCCCC2)Cc2ccccc2-3)c1 | 1 µM (active) | 
C[n+]1cn(CC(O)COCc2ccccc2)c2ccccc21 (stereo not drawn) |  | -0.486%
CCc1nnc(NC(=O)CSc2nc3cc4c(cc3cc2C)OCCO4)s1 | 14.1 µM (active) | 
CC(=O)OC[C@@H]1O[C@@H](O/N=C2/C[C@@H](O)[C@@H](O)[C@@H]3[C@@H]4C(=O)N(Cc5ccccc5)C(=O)[C@H]4CC[C@@H]23)[C@H](OC(C)=O)[C@H](OC(C)=O)[C@@H]1OC(C)=O |  | -27.9% [at 11.4 µM]
CCCC(=O)NNC(=O)Nc1ccccc1 |  | -11.8% [at 2.29 µM]

— PubChem BioAssay AID1851 (National Center for Advancing Translational Sciences (NCATS), 2009)
